Compound activity deposited in PubChem BioAssay by National Center for Advancing Translational Sciences (NCATS).
Sampled rows, rich in hits. Any-hit rate of the full collection: about 19%.
TDP1 cell noCPT = qHTS for Inhibitors of human tyrosyl-DNA phosphodiesterase 1 (TDP1): qHTS in cells in absence of CPT | DT40 Tdp1-/- hTDP1 cells, no CPT, ATP luminescence, 48 h | Potency, µM (titrated, usually from 46.2 µM), without a hit: at the top dose activity change, negative = growth inhibition, usual class: inhibitors | actives 15% (n = 420,000) | AID 686978, 2013; also: potency is read from the fitted curve at half-maximal effect; % is scaled to controls: 0 for no effect and ±100 for the full control effect; nearly all actives have a fitted effect of over 55% in size
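Camptothecin absent (DMSO only). Human TDP1-complemented DT40 knockout cells, 400 cells/well, 37 °C for minimum 48 hr; ATP measured via CellTiter-Glo, 30 min dark incubation, luminescence.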
TDP1 cell CPT = qHTS for Inhibitors of human tyrosyl-DNA phosphodiesterase 1 (TDP1): qHTS in cells in presence of CPT | Potency, µM (top dose mostly 46.2 µM), for inactives: top-dose activity change, negative = growth inhibition, hits mostly inhibitors | chicken DT40 Tdp1-/-;hTDP1 cells + 20 nM CPT, ATP luminescence, 48 h | actives 12% (n = 420,000); also: potency is read from the fitted curve at half-maximal effect; % is scaled to controls: 0 for no effect and ±100 for the full control effect; nearly all actives have a fitted effect of over 55% in size
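Cell growth measured by CellTiter-Glo luminescence after a minimum 48 h, 37 C compound exposure with 20 nM CPT in Tdp1-knockout DT40 cells stably expressing hTDP1, seeded 400/well; qHTS titration format.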
SW480 rerep = A quantitative high throughput screen for small molecules that induce DNA re-replication in SW480 colon adenocarcinoma cells; SW480 DNA re-replication, Hoechst DNA content imaging, 48 h; Potency, µM (doses to about 46.1 µM), for inactives: at the highest dose re-replication activation, most hits filed as activators; actives 1.8% (n = 340,000); AID 624297, 2012; also: potency is read from the fitted curve at half-maximal effect; % of control where 0% means no effect; nearly all actives have a fitted effect of over 55% in size
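Per well, 250 cells were exposed to pinned compound for 48 hr. Nuclear DNA was visualised with Hoechst (40 min, 37 C) and total object intensity recorded by fluorescence scanning.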
MCF10A rerep = A quantitative high throughput screen for small molecules that induce DNA re-replication in MCF 10a normal breast cells | MCF 10A DNA re-replication, Hoechst nuclear intensity, 48 h | Potency, µM (top dose mostly 46.1 µM), without a hit: top-dose activity, positive = re-replication, usual class: activators | actives 2.9% (n = 350,000); also: potency is read from the fitted curve at half-maximal effect; % of control where 0% means no effect; nearly all actives have a fitted effect of over 50% in size
IL-1B inflam inh = qHTS for Inhibitors of Inflammasome Signaling: IL-1-beta AlphaLISA Primary Screen; actives 4.7% (n = 360,000); AID 743279, 2014; THP-1 LPS/ATP IL-1B secretion, AlphaLISA, 16 h; hits give low values; activity change, % at 57.5 µM; in the data active = activity change below about -50%; inconclusive = mostly about -30% to -49%; also: % is scaled to controls: 0 for no effect and ±100 for the full control effect
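THP-1 cells pretreated 1 hr with compounds (up to 57.5 uM final), then stimulated with LPS (250 ng/mL final) plus ATP (1.25 mM final); secreted IL-1B measured by AlphaLISA after 16 hr, decreased signal indicating inhibition.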
BCR signal inh = qHTS Assay to Find Inhibitors of Chronic Active B-Cell Receptor Signaling | ABC-DLBCL IkBa-CBG/CBR reporter, luminescence ratio, 4 h | Potency, µM (titrated, usually from 46.1 µM), without a hit: top-dose activity change, negative = inhibition, most hits filed as inhibitors | actives 0.05% (n = 340,000); active = well fitted inhibition curve with a large enough effect in the signal ratio, with a control signal flat, not every such curve was filed as active; inconclusive = small, poorly fitted or top-dose-only effect, or effect the other way, or a change in a side signal; the % refers to the signal ratio;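 also: potency is read from the fitted curve at half-maximal effect; plate controls were basal doxycycline-induced cells for no effect and cells given 10 µM MG132 for full effect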
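Compounds up to 46 uM were incubated four hours with TMD8 cells whose green CBG68 luciferase is fused to IkappaBalpha; red CBR luminescence normalised the signal, and concentration-effect curves were fitted to fusion, red and ratio data.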
Active calls of the source: *; ? = inconclusive; / = no result given; [ ] = remark or other dose. Unless noted, calls follow the shape of the dose curve; as a rule, active = well fitted curve in the direction sought with a large enough effect; inconclusive = small, poorly fitted or top-dose-only effect, or another doubt; inactive = no such curve, though single readings can be large; an effect the other way counts as inactive or inconclusive.

SMILES	TDP1 cell noCPT	TDP1 cell CPT	SW480 rerep	MCF10A rerep	IL-1B inflam inh	BCR signal inh
Cc1ccc(NC(=S)NNC(=O)c2ccccc2OC(F)F)cc1	?	?	16µM*	-4%	24	-3%
CCCS(=O)(=O)NC(=O)C1(C)CCN(C(=O)COc2ccc(Cl)cc2Cl)C1 (configuration not stated)	-17%	-3%	/	/	23	/
CN1CCN(S(=O)(=O)c2ccc(N3CCN(c4ccccc4Cl)CC3)nc2)CC1	15µM*	21µM*	-11%	?	17	-1%
C[C@H]1CN=C(Nc2ccccc2)N1CC1CCCCCC1	13µM*	18µM*	-4%	1%	-24	-23%
CCC(CO)Oc1cc(NCc2cccc(C)c2)c2ncn(C(C)C)c2c1 (configuration not stated)	?	21µM*	-4%	-1%	18	1%
COCCCNC(=O)c1cccs1	4%	-15%	?	-5%	-2	-10%
O=C1Nc2ccc(Cl)cc2C12Nc1ccccc1-c1nnc(SCc3ccccc3F)nc1O2 (configuration not stated)	?	15µM*	1%	8%	27	?
O=c1cc(Nc2ccc3c(c2)OCCO3)[nH]c(=O)n1C1CCCCC1	16µM*	15µM*	12µM*	?	16	3%
O=[N+]([O-])c1ccc(Cl)c(S(=O)(=O)Nc2cccc(-c3ccc(N4CCCC4)nn3)c2)c1	-19%	4%	-1%	10%	?	?
OCCN=c1cc(-c2ccccc2)oc2ccc(Cl)cc12	16µM*	?	?	?	-70*	-2%
O=C(C[n+]1ccccc1)Nc1ccccc1C(F)(F)F	20%	-8%	-55%	3.3µM*	13	6%
CS(=O)(=O)CCC(C(=O)O)N1C(=O)c2ccc(Oc3ccc(Cl)cc3)cc2C1=O (configuration not stated)	-1%	-1%	-9%	-3%	0	1%
CC(C)(C)C(=O)N1CCC2CC1c1cc(Cl)ccc12 (configuration not stated)	-29%	0%	20%[9.22 µM]	5%	6	/
CCc1nc2ccc(C(=O)NCCc3ccccn3)cn2c1N(C)CCC(C)C	26µM*	?	/	/	-11	/
COc1ccccc1OCCn1c(=S)[nH]c2ccccc21	?	18µM*	?	?	11	?
Cc1cc(C(=O)Nc2ccc(F)c(Cl)c2)on1	-29%	0%	2%	-11%	-5	-2%
COc1cccc(C2C(C#N)=C(N)N(N(C)C)C3=C2C(=O)CC(C)(C)C3)c1OC (configuration not stated)	11%	-10%	-12%	-1%	-9	?
COc1ccc2cc(C(=O)C3CCCN(C(=O)c4ccnn4C)C3)ccc2c1 (configuration not stated)	15µM*	26µM*	?	?	-29	-6%
Cc1ccc(S(=O)(=O)NCc2ccc(C(=O)NC3CC3)cc2)cc1	2%	-3%	-5%	0%	7	0%
O=c1[nH]c2cc(C(F)(F)F)c(N3CCOCC3)cc2n(CP(=O)(O)O)c1=O	-1%	0%	-1%	1%	/	/
CCN(c1cc(C)cc(C)c1)S(=O)(=O)c1nnc(NC(=O)c2cccc(F)c2)s1	13µM*	12µM*	/	/	/	/
COc1cc2c(cc1OC)C(c1c(-c3c(Cl)cccc3Cl)noc1C)=NCC2	10µM*	23µM*	/	/	9	/
CCOc1ccc(N(CC(=O)Nc2ccc(OC)cc2)S(=O)(=O)c2c(C)noc2C)cc1	?	-22%	1%	-7%	34	-2%
CC(C)Nc1nc(Cl)nc(N(C#N)CN2C(=O)c3ccccc3C2=O)n1	-25%	3%	?	16µM*	-99*	?
COc1cc2[nH]c(=O)n(CCCC(=O)N(C)Cc3ccccc3)c(=O)c2cc1OC	-25%	?	/	/	/	/
SMILES	TDP1 cell noCPT	TDP1 cell CPT	SW480 rerep	MCF10A rerep	IL-1B inflam inh	BCR signal inh
Cc1nn(-c2ccccc2)c(Cl)c1CN(C(=O)CCl)c1cccc2ccccc12	6.5µM*	5.8µM*	?	?	-98*	?
CCN(C(=O)COC(=O)C1CCC(C(C)(C)C)CC1)c1c(N)n(Cc2ccccc2)c(=O)[nH]c1=O (configuration not stated)	16µM*	21µM*	-24%	4%	-2	/
CN1CCN(c2nc(-c3ccccc3C(F)(F)F)nc3ccccc23)CC1	-1%	-5%	/	/	/	/
COc1ccc(S(=O)(=O)Cc2ccc(C(=O)NC3CCCCCC3)o2)cc1	?	15µM*	-13%	17%	-5	-22%
COC(=O)c1ccc(OCC2c3cc(OC)c(OC)cc3CCN2C(=O)Cc2ccc(OC)cc2)cc1 (configuration not stated)	21µM*	?	/	/	/	-9%
CC1=C(C(=O)N2CCOCC2)CC(CC(=O)NCCCCc2ccccc2)C(=O)N1CCC1=CCCCC1 (configuration not stated)	?	?	/	/	2	/
CCOC(=O)CN1C(=O)C(CC)Oc2ccccc21 (configuration not stated)	-18%	-2%	-10%	4%	0	0%
C=C(C)CN(CC)C(=O)CSc1ccc(S(=O)(=O)N2CCN(C)CC2)cn1	-27%	-22%	-8%	?	0	-2%
Cc1ccc(C(=O)CCS(=O)(=O)c2ccc(Br)cc2)cc1	5.2µM*	5.2µM*	?	?	?	0%
CCCCc1c(-c2ccccc2OC)ncn1Cc1ccc(Cl)cc1	12µM*	13µM*	/	/	?	/
CCN1CCN(c2c(/C=C3\SC(=S)N(Cc4ccco4)C3=O)c(C)c(C#N)c(=O)n2C)CC1	15µM*	?	?	?	123	?
CCOc1ncccc1C(=O)Nc1cccc(-c2nnc3n2CCCCC3)c1	?	-5%	-13%[1.84 µM]	-21%	-9	?
CCn1ncc(C2=NOC(C(=O)Nc3cccnc3)C2)c1C (configuration not stated)	-28%	-23%	0%	1%	-11	-5%
CC(c1ccccc1)N(C)C(=O)CSc1nnc(C2CC2)n1C1CC1 (configuration not stated)	21%	3%	-4%	-2%	-3	-3%
COc1ccc(C(=O)N2CCC3(CC2)CCN(C(c2ccccc2)c2ccccc2)CC3)cc1	-16%	-8%	/	/	/	/
COc1ccc(C(=O)/C=C/c2ccc(O)cc2)c(O)c1CC=C(C)C	?	13µM*	2%	23µM*	-72*	1%
CCOC(=O)c1c(N=CN(C)C)c2cc([N+](=O)[O-])cnc2n1C	-29%	?	25%	-23%	18	?
